For some assays here: Measured potencies and affinities stand elsewhere. Activity calls are given as the source filed them. Unless noted, no rule for the calls is given here.
Columns and labels:
[1] = antimalarial activity against Dd2 strain (AID 2302;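 active = growth inhibition above 50% at the single 2 µM test dose, taken to imply half-maximal potency below 2 µM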;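 also: 0% = DMSO untreated growth and 100% = chloroquine plus artemisinin killed control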); details: P. falciparum Dd2 in RBCs, LDH growth readout, 72 h; at 2 µM; hits give high values
[2] = human hepatoma cell viability loss – ATP luminescence, cytotoxicity control for P. falciparum antimalarial project, primary screen (AID 2303;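 active = inhibition above 50%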;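 also: 0% = DMSO wells and 100% = digitonin-killed cells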); details: HepG2 viability, 24-48 h, at 10 µM, hits give high values
[3] = target: L-lactate dehydrogenase (Plasmodium falciparum (isolate CDC / Honduras)) (UniProt Q27743); assay: PfLDH activity inhibition – cell lysate, 3D7 strain, counter-screen for P. falciparum growth inhibition project (AID 2304);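 also: 0% = vehicle and 100% = reference inhibitor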; details: P. falciparum 3D7 crude extract, LDH APAD/NBT absorbance; at 2 µM; hits give high values
Chain of L-lactate dehydrogenase (Plasmodium falciparum (isolate CDC / Honduras)) (Q27743 whole entry, looked up): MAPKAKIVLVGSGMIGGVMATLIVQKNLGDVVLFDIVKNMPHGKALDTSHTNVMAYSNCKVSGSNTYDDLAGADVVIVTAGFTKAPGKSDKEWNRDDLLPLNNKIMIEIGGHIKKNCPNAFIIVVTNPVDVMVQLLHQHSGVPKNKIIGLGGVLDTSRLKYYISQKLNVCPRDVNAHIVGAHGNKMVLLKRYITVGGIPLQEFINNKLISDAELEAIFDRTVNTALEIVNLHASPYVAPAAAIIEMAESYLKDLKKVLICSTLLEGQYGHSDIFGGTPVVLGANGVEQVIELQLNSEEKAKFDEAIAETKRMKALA

[4] = inhibition of 3D7 malaria parasite growth – strain 3D7 (AID 2306);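 also: 0% = DMSO wells and 100% = chloroquine plus artemisinin control wells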; details: P. falciparum 3D7 erythrocytic growth, LDH absorbance, 72 h; at 2 µM; hits give high values
[5] = target: Calcium-dependent protein kinase 1 (Plasmodium falciparum (isolate 3D7)) (UniProt P62344); assay: PfCDPK1 kinase inhibitors, biochemical, TCAMS library (AID 1159585; cut-off not given, nearly all actives have IC50 up to about 0.98 µM;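 also: inhibitors leave more ATP so luminescence rises with inhibition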); details: recombinant PfCDPK1, Kinase-Glo ATP depletion luminescence
Chain of Calcium-dependent protein kinase 1 (Plasmodium falciparum (isolate 3D7)) (P62344 whole entry, looked up): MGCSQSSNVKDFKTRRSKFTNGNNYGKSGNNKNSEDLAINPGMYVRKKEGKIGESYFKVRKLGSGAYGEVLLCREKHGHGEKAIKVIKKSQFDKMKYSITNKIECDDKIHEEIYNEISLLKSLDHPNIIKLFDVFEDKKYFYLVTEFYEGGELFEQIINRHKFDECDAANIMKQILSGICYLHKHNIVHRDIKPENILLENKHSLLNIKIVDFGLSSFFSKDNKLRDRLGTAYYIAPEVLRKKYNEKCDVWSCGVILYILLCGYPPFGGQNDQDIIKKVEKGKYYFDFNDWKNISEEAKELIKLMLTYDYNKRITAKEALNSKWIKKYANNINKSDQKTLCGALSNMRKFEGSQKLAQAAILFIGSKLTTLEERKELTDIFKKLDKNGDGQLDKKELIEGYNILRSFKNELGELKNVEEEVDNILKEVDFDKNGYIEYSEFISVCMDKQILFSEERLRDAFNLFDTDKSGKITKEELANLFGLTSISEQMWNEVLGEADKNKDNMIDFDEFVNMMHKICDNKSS

[6] = target: Plasmodium falciparum protein kinase 6 (PK6, PF3D7_1337100) (UniProt Q8IDW1); assay: PfPK6 kinase inhibitors, biochemical, TCAMS library (AID 1159586); details: recombinant PfPK6, Kinase-Glo ATP depletion luminescence
Chain of Plasmodium falciparum protein kinase 6 (PK6, PF3D7_1337100) (Q8IDW1 1-305): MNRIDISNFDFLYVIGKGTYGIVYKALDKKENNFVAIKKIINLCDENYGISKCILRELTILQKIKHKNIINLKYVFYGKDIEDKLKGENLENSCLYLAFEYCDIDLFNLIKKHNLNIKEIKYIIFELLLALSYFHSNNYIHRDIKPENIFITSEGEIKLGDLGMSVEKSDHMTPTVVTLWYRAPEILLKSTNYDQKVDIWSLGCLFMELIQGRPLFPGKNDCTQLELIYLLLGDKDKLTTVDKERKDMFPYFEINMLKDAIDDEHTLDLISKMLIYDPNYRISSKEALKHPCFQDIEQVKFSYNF

[7] = target: Protein kinase 7 (PK7), Plasmodium falciparum 3D7 (PF3D7_0213400) (UniProt Q7YTF7); assay: inhibition of Plasmodium PK7 catalytic activity – biochemical, TCAMS antimalarial set, Kinase-Glo luminescence (AID 1159587); details: recombinant PfPK7, Kinase-Glo ATP depletion luminescence
Chain of Protein kinase 7 (PK7), Plasmodium falciparum 3D7 (PF3D7_0213400) (Q7YTF7 1-343): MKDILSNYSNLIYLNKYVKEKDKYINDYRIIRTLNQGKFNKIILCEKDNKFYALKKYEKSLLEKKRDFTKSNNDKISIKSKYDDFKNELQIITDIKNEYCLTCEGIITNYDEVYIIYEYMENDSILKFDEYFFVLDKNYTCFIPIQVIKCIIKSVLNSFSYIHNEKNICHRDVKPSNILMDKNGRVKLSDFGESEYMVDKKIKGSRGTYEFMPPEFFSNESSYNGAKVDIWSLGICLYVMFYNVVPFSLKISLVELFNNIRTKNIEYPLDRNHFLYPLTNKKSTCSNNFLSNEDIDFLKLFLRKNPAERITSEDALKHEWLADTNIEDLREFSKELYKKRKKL

[8] = target: Calcium-dependent protein kinase 4 (Plasmodium falciparum (isolate 3D7)) (UniProt Q8IBS5); assay: PfCDPK4 kinase inhibitors, biochemical, TCAMS library (AID 1159588; cut-off not given, nearly all actives have IC50 up to about 0.91 µM); details: recombinant PfCDPK4, Kinase-Glo ATP depletion luminescence
Chain of Calcium-dependent protein kinase 4 (Plasmodium falciparum (isolate 3D7)) (Q8IBS5 whole entry, looked up): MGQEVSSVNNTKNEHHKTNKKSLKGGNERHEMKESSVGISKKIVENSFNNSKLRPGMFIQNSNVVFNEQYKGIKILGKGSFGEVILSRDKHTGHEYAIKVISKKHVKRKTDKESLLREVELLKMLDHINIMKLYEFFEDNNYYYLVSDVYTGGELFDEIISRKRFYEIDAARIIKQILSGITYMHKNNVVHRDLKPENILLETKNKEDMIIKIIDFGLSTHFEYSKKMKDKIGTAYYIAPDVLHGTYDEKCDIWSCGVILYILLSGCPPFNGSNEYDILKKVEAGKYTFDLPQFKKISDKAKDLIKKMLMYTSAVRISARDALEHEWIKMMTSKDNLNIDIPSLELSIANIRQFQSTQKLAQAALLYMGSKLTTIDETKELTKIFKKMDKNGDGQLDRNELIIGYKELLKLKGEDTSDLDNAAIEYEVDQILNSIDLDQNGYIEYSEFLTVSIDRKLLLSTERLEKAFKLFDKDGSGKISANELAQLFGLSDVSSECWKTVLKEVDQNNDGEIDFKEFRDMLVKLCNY

CCCN(CC1CC1)c1nc(C)nc2c(-c3ccccc3)cc(C)cc12
inactive: inhibition [3] 1% | outcome [5] | outcome [6] | outcome [7] | outcome [8]
active: growth inhibition [1] 78% | inhibition [2] 72% | growth inhibition [4] 96%

COc1ccc2c(NN=Cc3ccc(F)cc3)ccnc2c1
active: growth inhibition [1] 99% | growth inhibition [4] 100%
inactive: inhibition [2] 14% | inhibition [3] -4% | outcome [5] | outcome [6] | outcome [7] | outcome [8]

O=C(NCCCCCN1CCC(c2c[nH]c3ccccc23)CC1)c1ccc(-c2cccnc2)cc1
inactive: growth inhibition [1] 10% | inhibition [2] 29% | inhibition [3] 1% | outcome [5] | outcome [6] | outcome [7] | outcome [8]
active: growth inhibition [4] 89%

O=S(=O)(NCCN1CCCC1)c1ccc(-c2ccc(CN3Cc4ccccc4C3)cc2)s1
inactive: growth inhibition [1] 18% | inhibition [2] 19% | inhibition [3] 5% | outcome [5] | outcome [6] | outcome [7] | outcome [8]
active: growth inhibition [4] 89%

COc1ccc(-c2cccc(NC(=O)c3cccc(C#N)c3)c2)cc1CN1CCCN(C)CC1
active: growth inhibition [1] 99% | growth inhibition [4] 101%
inactive: inhibition [2] 22% | inhibition [3] -4% | outcome [5] | outcome [6] | outcome [7] | outcome [8]

O=C(NOCc1ccccc1)c1cc(Cl)ccc1O
active: growth inhibition [4] 83%
inactive: growth inhibition [1] -1% | inhibition [2] 2% | inhibition [3] 5% | outcome [5] | outcome [6] | outcome [7] | outcome [8]

COc1ccc(CCc2ccc(-c3c(C)[nH]c(C)c(Cl)c3=O)cc2)cc1
active: growth inhibition [1] 97% | growth inhibition [4] 98%
inactive: inhibition [2] -3% | inhibition [3] 3% | outcome [5] | outcome [6] | outcome [7] | outcome [8]

Cc1cccc2[nH]c(-c3ccc(-c4cccc(NC(=O)COc5ccccc5C(N)=O)c4)s3)nc12
inactive: growth inhibition [1] 19% | inhibition [3] -6% | outcome [5] | outcome [6] | outcome [7] | outcome [8]
active: inhibition [2] 80% | growth inhibition [4] 99%

CNC(=O)c1ccc2nc(C3CC3)n(CC3CCN(S(=O)(=O)c4cccc(Cl)c4)CC3)c2c1
active: growth inhibition [1] 100% | growth inhibition [4] 100%
inactive: inhibition [2] -6% | inhibition [3] 3% | outcome [5] | outcome [6] | outcome [7] | outcome [8]

c1ccc(C2CCC(N3CCC(N4CCN(c5ccccc5)CC4)CC3)CC2)cc1 (stereo not given)
inactive: growth inhibition [1] 34% | inhibition [2] 6% | inhibition [3] -3% | outcome [5] | outcome [6] | outcome [7] | outcome [8]
active: growth inhibition [4] 97%

— PubChem BioAssay
